Consider 14 compounds from PubChem BioAssay (NCI).

What all share (test): NCI-60 one-dose screen, 48 h (100 = growth as untreated, 0 = no growth, -100 = all killed)
Common to all, as to conditions: 10 µM unless noted

Assay [1] has as its system NCI-H23 lung.
The test system of assay [2] is NCI-H226 lung.
In assay [3] the test system is NCI-H322M lung.
In assay [4] the test system is HOP-62 NSCLC.
The subject of assay [5] is NCI-H460 lung.
Assay [6] concerns HOP-92 NSCLC.
Assay [7] concerns NCI-H522 lung.
Assay [8] relates to A549/ATCC NSCLC.
The subject of assay [9] is 786-0 renal.
The test system of assay [10] is COLO 205 colon.

About 83,000 compounds went through this panel and 20% of them were active in at least one assay; those are over-represented in the sample as a whole.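 Percent growth is the endpoint: 0 to 100 indicates growth inhibition (40 means 60% inhibition), 0 means no net growth, and negative values indicate cell death.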 Unmarked numbers belong to inactive results. The source made the active and inactive calls. How the source made its calls: active means growth percent below 10; inactive means the rest.

Take `O=c1c2cccc3c(NC4CCCCC4)ccc(c32)c2nc3ccccc3n12`: the growth was 46% in assay [1]; 72% in assay [2]; 82.3% in assay [3]; 90.6% in assay [4]; 34.7% in assay [5]; 48.4% in assay [6]. Also, the growth is 61.5% in assay [7], 66.5% in assay [8], 108% in [9] and 75.6% in [10].
Regarding `CCN(CC)CC(C)Nc1ccc([N+](=O)[O-])c2sc3ccccc3c(=O)c12` (stereo not given), the growth in assay [1] is 33.5%; in assay [2], 24%; in assay [3], 26.6%; in assay [4], 46.2%; in [5] it was 9.64% (active); in [6], 7.52% (active). For the same compound, the growth is 0.683% (active) in assay [7], 14.2% in assay [8], 16.3% in [9] and 10.8% in assay [10].
Take `COc1cc2c(=O)n(CC3CCCCC3)c3c4cc[nH]c4ncc3c2cc1OC`: the growth was 45.3% in assay [1]; 34.5% in [2]; 59% in assay [3]; 19.2% in assay [4]; 21.1% in assay [5]; 1.65% (active) in assay [6]. For the same compound, the growth was 35.1% in assay [7], 31.6% in [8], 46.4% in assay [9] and 6.79% (active) in [10].
For the compound `CC/C=C\C[C@H](O)C/C=C1/C(=O)C=C[C@@H]1C/C=C\CCCC(=O)NC(C)C`, the growth in assay [1] is 13.4%; in assay [2], -33.5% (active); in assay [3], 39.9%; in assay [4], -16.8% (active); in assay [5] it was -4.43% (active); in assay [6] it was 65.3%. Moreover, the growth was -35.5% (active) in assay [7], 2.59% (active) in [8], 0.451% (active) in assay [9] and -41.3% (active) in assay [10].
For `CN(C)c1ccc(/C=C(\C#N)c2nc3ccccc3s2)cc1`, the growth in assay [1] was 102%; in assay [2], 101%; in assay [3], 86.8%; in assay [4], 116%; in [5], 103%; in assay [6], 104%. The growth was 92.7% in [7], 105% in assay [8], 96.8% in assay [9] and 123% in [10].
`COc1ccc(Cl)cc1Nc1nc(C(F)(F)F)ccc1C(=O)N/N=C/c1cccnc1`: the growth in assay [1] was 41.5%; in [2], 51.9%; in [3], 59%; in assay [4] it was 54%; in assay [5], 33.6%; in [6], 56.8%. Further, the growth is 29.3% in [7], 58.7% in [8], 18.7% in [9] and 44.5% in assay [10].
As for `CC(C)n1cc2c(N)ncnc2n1`, the growth in assay [1] was 103%; in assay [2], 94.5%; in assay [3] it was 86.6%; in assay [4], 96.4%; in [5] it was 107%; in assay [6] it was 144%. In addition, the growth in assay [7] was 99.3%; in [8], 102%; in [9], 100%; in assay [10] it was 118%.
In the case of `O=C(COc1cccc(/C=C2/Oc3ccccc3C2=O)c1)Nc1nccs1`, the growth in [1] is 61.6%; in assay [2] it was 99.3%; in [3], 95.7%; in assay [4], 93.3%; in [5], 103%; in [6], -51.4% (active). Moreover, the growth in assay [7] is -9.74% (active); in assay [8], 88.2%; in assay [9], 90.7%; in assay [10] it was 235%.
With `CCc1ccccc1NC(=O)c1sc2nc3c(cc2c1N)C(=O)CCC3`, the growth was 38.2% in assay [1]; 67.3% in assay [2]; 46.3% in assay [3]; 35.5% in [4]; 6.42% (active) in assay [5]; 84.8% in assay [6]. The growth is -11.6% (active) in [7], 21.5% in assay [8], 35.1% in assay [9] and -7.87% (active) in assay [10].
Take `COC(=S)SCN(CSC(=S)OC)c1ccc(Cl)cc1`: the growth is 80% in assay [1]; 69.9% in assay [2]; 76.1% in assay [3]; 76.9% in [4]; 87% in assay [5]; 74.7% in assay [6]. The growth in assay [7] is 79.9%; in [8] it was 81.6%; in assay [9], 94.3%; in [10], 111%.
Consider `Cc1nc2sc(C(=O)Nc3cccc4c3OCCO4)c(N)c2cc1C(C)O` (stereo not given), for which the growth in [1] was 57.6%; in assay [2], 50.2%; in assay [3], 62.8%; in [4], -3.21% (active); in [5], 15.8%; in assay [6] it was 49.6%. In addition, the growth in assay [7] was -29.3% (active); in assay [8], 49.9%; in assay [9] it was 43.2%; in [10], 5.86% (active).
Regarding `Cc1ccc(S(=O)(=O)n2cc(-c3csc(-c4cn(C)c5ncccc45)n3)c3ccccc32)cc1`, the growth in assay [1] was 68.1%; in assay [2], 77.6%; in assay [3], 79.5%; in assay [4], 51.8%; in assay [5] it was 30.3%; in [6] it was 35.8%. The growth in assay [7] was 45.6%; in assay [8] it was 41.5%; in assay [9], 77.9%; in assay [10], 43.6%.
As for `CC/C(Cc1ccccc1)=C(\c1ccc(OCCN2CCCC2)cc1)c1ccc(OC(C)=O)cc1`, the growth is 80.6% in [1]; 93% in assay [2]; 86.5% in assay [3]; 94.5% in assay [4]; 42.9% in [5]; 78.8% in assay [6]. The growth in assay [7] was 83.2%; in assay [8], 78.4%; in [9], 82.3%; in [10], 7.7% (active).
As to `COc1ccc(/C=C/C(=O)c2ccc(NC(=O)c3cc4cc5ccccc5nc4s3)cc2)cc1OC`, the growth in assay [1] is 87%; in [2], 86%; in [3] it was 84.2%; in assay [4] it was 92.3%; in [5], 99.9%; in assay [6], 108%. In addition, the growth is 95.9% in [7], 105% in [8], 106% in [9] and 99.5% in assay [10].
